Potency data for 47 compounds are collected here from PubChem BioAssay AID1347416 (National Center for Advancing Translational Sciences (NCATS), 2020).

Among all 4,100 compounds or so, about 1,600 (39%) were called active. Inconclusive results (about 25%) are left out. The call rests on the fitted dose curve; in most records, active means well fitted inhibition curve with a large enough effect; inconclusive means small, poorly fitted or top-dose-only effect; inactive means no such curve, though single readings can be large or run the other way. The list shows a part of the results. Where a call stands in place of a potency, no number is given.
Potency means the concentration at half of the fitted maximal effect.

The nature of this assay: qHTS Validation assay for Inhibitors of Plasmodium falciparum Dd2 growth in vitro. Further: nearly all actives have a fitted effect of over 70% in size. The following applies: P. falciparum Dd2 in RBCs, SYBR Green growth, 72 h; series mostly up to 28.7 µM. From the text: Malaria, a parasitic disease spread to humans through the bite of a Plasmodium infected Anopheles mosquito, continues to be a global health burden affecting millions of people, with an estimated 228 million cases and 405,000 deaths in 2018. Concerns about safety and limitations of current antimalarial treatments strongly emphasize the need to develop new therapeutic options. The scarce number of chemotypes and validated drug targets with efficacy against the liver stage, have hindered development of new antimalarials. To address this, a chemoprophylactic drug discovery effort was conducted through a combined phenotypic high-throughput asexual blood stage and liver stage screen, providing a robust foundation to identify liver-stage active lead chemotypes. Compounds were initially screened against Plasmodium falciparum Dd2 strain parasites using a in vitro SYBRGreen-1 based 72 hr proliferation assay to identify novel chemotypes to advance to liver stage assays. NIH/NCATS Early Translation Branch Assay Submitter (PI): Anton Simeonov Ph.D.
[…] Assay Protocol: PROTOCOL TABLE (as described by Inglese et al., 2007) SEQUENCE No. (e.g., 1, 2, 3, etc.); PARAMETER (e.g., Cells, Incubation, Reagent, etc.); VALUE; DESCRIPTION SEQUENCE, Parameter, Description 1; Reagent; 3 uL complete malaria growth medium, 1536 TC treated Black clear bottom plate 2; Controls; 23 nL positive control artesunate (300 nM final) to column 1; Neutral control DMSO to columns 2-4 3; Compound; 23 nL of compounds in dose response concentration (29 uM to 0.5 nM final) 4; Reagent; 5 uL malaria infected red blood cells (2.5% hematocrit final, 0.3% parasitemia 5; Time; 72 hours at 37C (5% O2, 5% CO2, 90% N2; 95% Rh) 6; Reagent; 2 uL lysis buffer/SYBRGreen-1, 25 sec shake immediately following dispense 7; Time; ~16 hours at 37C (5% O2, 5% CO2, 90% N2; 95% Rh) 8; Detector; EnVision (PerkinElmer) bottom read at 485/14nm excitation and 535/25 nm emission NOTES (numbers refer to sequence above): 1; Complete Malaria Growth Media: 1X RPMI-1640 w/L-glutamine, 5.5g/L Albumax II, 367 uM Hypoxanthine, 25 mM HEPES, 0.25% Sodium Bicarbonate, 35 uM Gentamicin sulfate 2; Controls were added using the Kalypsis Pintool (Wako USA) equipped with 1536 pinhead 3; Compounds were added in a 7-point, titration with a high final concentration of 29 uM by Pintool from seven inter-plate titrations of library plates and two DMSO control plates at the beginning and end (see Yasgar et al., 2008). 4; Red blood cells infected with Plasmodium falciparum Dd2 parasites were used. 6; Lysis buffer: 20 mM Tris-HCl, 10 mM EDTA, 0.16% Saponin, 1.6% Triton-X, 10X SYBR Green. REFERENCE: Inglese J, Shamu CE, Guy RK. 2007. Reporting data from high-throughput screening of small-molecule libraries. Nat Chem Biol. doi:10.1038/nchembio0807-438 Yasgar A, Shinn P, Jadhav A, Auld D, Michael S, Zheng W, Austin CP, Inglese J, Simeonov A. 2008. Compound Management for Quantitative High-Throughput Screening. J Lab Autom 13:79-89. doi:10.1016/j.jala.2007.12.004
(Quantitative high-throughput screening tests each substance at several concentrations.)
As to `O=C(N[C@H]1CCN2C(=O)c3ccccc3NC(=O)[C@@H]2C1)c1cccs1`, the Potency result was “inactive”. To `Cc1cc(C)c(S(=O)(=O)Nc2cc(Cl)c3oc4c(c3c2)C(=O)CCC4)cc1C` belongs “inactive”. `CCn1nc(C)c(-c2cc(C(=O)N3CCc4nc5cc(-c6ccccc6)[nH]n5c(=O)c4C3)no2)c1C`: the Potency entry is “inactive”. The figure for `COc1ccccc1N1CCN(C(=O)c2ccc3c(c2)N(Cc2cc(C)ccc2C)C(=O)c2ccccc2S3(=O)=O)CC1` is 9.44 µM (active). To `Clc1ccc(-c2nc(N3CCOCC3)nc3ccccc23)cc1` belongs “inactive”. The entry for `Cc1cc(=O)n2[nH]c(NC(=O)c3cccc(Cl)c3)nc2n1` is “inactive”; for `CCOc1ccc(-c2nonc2NC(=O)c2ccc(C)cc2)cc1OCC` it is 1.68 µM (active); for `CN(C)S(=O)(=O)N1CCCC(Cn2c(C3CC3)nc3cccnc32)C1` (configuration not stated) it is “inactive”.

`CC(Oc1ccc(F)cc1)C(=O)Nc1cc(Cl)ccc1-n1cncn1` (configuration not stated): the Potency was 6.68 µM (active).

With `CCN(CC)C(=O)c1sc(NC(=O)C(C)Sc2nc(-c3ccccc3)cc(C(F)(F)F)n2)c(C(=O)OC)c1C` (configuration not stated), the Potency was 0.596 µM (active). To `CCOc1cc(C(=O)Nc2nnc(CC)s2)ccc1OCC(=O)N1CCOCC1` belongs “inactive”. Consider `CCN(CC)CCCNC(=O)c1ccc2c(c1)N(Cc1c(F)cccc1Cl)C(=O)c1ccccc1S2`, for which the Potency is 0.944 µM (active). To `Cc1ccc(Cl)cc1NC(=O)CCn1cnc2ccccc2c1=O` belongs “inactive”; to `Cc1noc(-c2cn(C3CCN(C(=O)c4ccc(C)s4)C3)nn2)n1` (configuration not stated), “inactive”; to `CNC(=O)[C@@H]1C[C@H](Oc2cccnc2)CN1S(=O)(=O)c1ccc2c(c1)CCC2`, “inactive”. The figure for `Cc1nn2c(c1-c1ccccc1-c1ccccc1)N(Cc1ccc(O)cc1)CCC2` is 0.485 µM (active); for `N#Cc1ccc(C23CC4CC(CC(C4)C2)C3)[nH]c1=O` it is “inactive”; for `COCCNC(=O)C[C@@H]1C[C@H]2O[C@H](CN)[C@@H](O)[C@H]2O1` it is “inactive”.

Consider `Cc1ccsc1-c1[nH]nc2ncc(-c3ccccc3)nc12`, for which the Potency entry was “inactive”. The entry for `COc1ccc(-n2nc(C3CCN(Cc4ccc(C(F)(F)F)cc4)CC3)[nH]c2=O)cc1` is “inactive”; for `CCOC(=O)N1CCc2c(sc3c2c(=O)n(CCc2ccccc2)c(=O)n3Cc2c(F)cccc2Cl)C1` it is 2.66 µM (active). Regarding `Cc1ccc(S(=O)(=O)N2CCC(C(=O)NCC3CC3)CC2)cc1`, the Potency entry was “inactive”. The figure for `CC(C)C[C@@H](NC(=O)[C@@H](O)[C@H](N)Cc1ccccc1)C(=O)O` is 2.99 µM (active). To `COc1ccc([S+](=O)([O-])N2CCC(N3Cc4cccn4C3=O)CC2)cc1` belongs “inactive”; to `c1cc(Nc2ncnc3sc4c(c23)CCC4)ccn1`, “inactive”; to `CC1(c2ccccc2)N(Cc2ccccc2)C(=O)OC12CCN(Cc1cccc(O)c1)CC2` (configuration not stated), 8.41 µM (active).

For the compound `O=S(=O)(Cc1ccccc1F)N1CCCC(Cn2c(C3CC3)nc3cccnc32)C1` (configuration not stated), the Potency result is “inactive”. The figure for `COc1ccc(C)cc1NC(=O)N1CCCC2(C1)Nc1cccnc1NC2=NC1CCCC1` (configuration not stated) is 6.68 µM (active); for `Cc1cc(C)cc(N2CCN(c3cc(C4CC(O)C4)nc(C)n3)CC2=O)c1` (configuration not stated) it is “inactive”; for `C=CCOC(=O)C1=C[C@@H](c2ccc(C(F)(F)F)cc2)[C@H](CCCO)[C@@H](OCC)O1` it is 7.5 µM (active). To `COc1ccc2c(c1)OC(C)(C)C(c1ccccc1)C2c1ccc(OCCN2CCCC2)cc1` (configuration not stated) belongs 6.68 µM (active); to `CC(C)NC(=O)N1Cc2[nH]cnc2C[C@H]1C(=O)NCc1ccc(Cl)cc1`, “inactive”; to `COCCN1C(=O)CS(=O)(=O)C12CCN(C(=O)c1cc(C)ccc1C)CC2`, “inactive”. The figure for `O=C(Nc1ccc2c(N3CCOCC3)ncnc2c1)c1ccc(Br)o1` is 2.66 µM (active); for `CCOCc1cc(CN2CCN(c3ccccc3OC)CC2)c(O)c2ncccc12` it is 5.96 µM (active); for `COc1ccc(C(=O)N2CCCC(n3cc(-c4nc(C(C)C)no4)nn3)C2)cn1` (configuration not stated) it is “inactive”.

On to `CCOC(=O)c1ccc2c(c1)N(CC(=O)N(C)c1ccccc1)C(=O)c1ccccc1S2`, for which the Potency was 10.6 µM (active). To `COc1ccc(NC(=O)CCn2ccn3nc4c(c3c2=O)CCCC4)cc1OC` belongs “inactive”; to `COc1cc(C)ccc1OCCSc1nc2ccc(NC(=O)c3cccs3)cc2s1`, 13.3 µM (active).

Take `O=C(c1ccccc1Cl)N1CCc2nc(-c3ccccc3)nc(-c3ccc(Cl)cc3)c2C1`: the Potency entry is “inactive”. Turning to `CN(Cc1cccn1C)C(=O)C1CC1`, the Potency entry is “inactive”. Regarding `Nc1ccc2nc(-c3cccnc3)[nH]c2c1`, the Potency entry is “inactive”.

On to `CC(C)(C)C1CCc2[nH]c3ccccc3c(=O)c2C1` (configuration not stated), for which the Potency was 1.88 µM (active). The entry for `CCOc1ccc(-c2cc3c(=O)n(CCNC(=O)c4ccccc4OC)ccn3n2)cc1` is “inactive”; for `COC(=O)COc1ccc(-c2nccc(-c3ccccn3)n2)cc1` it is “inactive”; for `O=C(Nc1ccncc1)c1ccc(Cl)c(Cl)c1` it is “inactive”.

Turning to `O=C1NCCCCCN(C(=O)c2ccsc2)[C@@H]2C[C@@H](C(=O)N3CCc4ccccc4C3)C[C@H]12`, the Potency entry is “inactive”.
